Compound activity deposited in PubChem BioAssay by several laboratories.
The list is not random: actives were taken first. Their share in the collection is about 2.8%.
Beta2AR agonist: human beta-2 adrenergic receptor agonism by FAP. P07550. 340,000 compounds, 0.43% hits. Am2.2-beta2AR cells, FAP receptor internalization, flow cytometry. response, % (test concentration not listed);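 active = response above a set limit, near 3 SD of response in nonfluorescent compounds, cut at about 42% in these data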
Target sequence (P07550 whole entry, looked up): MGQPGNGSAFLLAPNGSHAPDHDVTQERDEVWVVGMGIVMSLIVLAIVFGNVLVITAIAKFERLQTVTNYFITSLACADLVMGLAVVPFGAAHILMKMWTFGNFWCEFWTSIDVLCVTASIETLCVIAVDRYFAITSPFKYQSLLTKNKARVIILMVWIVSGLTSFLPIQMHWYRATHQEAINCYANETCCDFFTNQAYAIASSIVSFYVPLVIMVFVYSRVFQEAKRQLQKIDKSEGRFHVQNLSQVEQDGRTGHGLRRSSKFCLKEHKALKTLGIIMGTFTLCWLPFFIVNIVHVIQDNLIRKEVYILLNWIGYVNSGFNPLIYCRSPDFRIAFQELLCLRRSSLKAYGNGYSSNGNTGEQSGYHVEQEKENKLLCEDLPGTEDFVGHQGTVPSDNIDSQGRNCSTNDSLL
Peg3 promoter: inhibitors of Peg3 promoter | HeLa PEG-Prom luciferase reporter, luminescence, overnight | inhibition, % at 20 µM | 360,000 compounds, 1.7% hits | AID 588405;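 active = inhibition of at least 50% at 20 µM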
HIF-2a block: HIF-2a inhibition; inhibition, % at 18.8 µM; 786-0 RCC cells HIF-2a reporter, luciferase luminescence, overnight; 360,000 compounds, 0.72% hits; AID 624352;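 active = inhibition of the luminescence signal of 40% or more relative to plate controls, in a single-dose primary screen at 18.75 µM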
CF NFkB inh: cystic fibrosis NF-kB activation inhibition. KKLEB NF-kB-GFP reporter, PAF-induced, GFP fluorescence overnight. inhibition, % at 5 µM. 360,000 compounds, 0.86% hits. AID 588850;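 active = at least 50% inhibition at 5 µM, scaled per plate between neutral and stimulator controls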;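 also: PAF is a Pseudomonas aeruginosa culture filtrate used as stimulus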
KKLEB tox: counter-screen for CF NF-kB inhibitors: cytotoxicity. KKLEB CF airway cells viability, ATPlite luminescence, overnight; stronger effect = lower value; cells stimulated with P. aeruginosa culture filtrate. activity change (cytotoxicity), % at 5 µM. 360,000 compounds, 0.36% hits;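 active = corrected activity change at or below -50% at 5 µM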
MITF TRPM1 inh: MITF TRPM1 promoter inhibition in SK-MEL-5 cells. SK-MEL-5 TRPM1 promoter luciferase, 24 h. inhibition, % at 12.5 µM. 330,000 compounds, 0.83% hits. AID 488899;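 active = mean inhibition across replicates of 60% or more, whatever share of single replicates reaches that level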
CF NFkB inh conf: confirmation of cystic fibrosis induced NF-kB inhibitors; shares compounds with CF NFkB inh; inhibition, % at 5 µM; KKLEB CF airway cells, PAF-induced NF-kB-GFP fluorescence, overnight; AID 602472; 1,300 compounds, 64% hits; in the data active = inhibition above about 40%;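 also: stimulus PAF is a Pseudomonas aeruginosa filtrate and not platelet activating factor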
Mdm2-MdmX confirm: Mdm2/MdmX (human) interaction inhibition, confirmed | shares compounds with HIF-2a block | SaOS-2 split-luciferase Mdm2/MdmX complementation, luminescence | inhibition, % at 8 µM | 740 compounds, 99% hits | AID 504601;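 active = mean inhibition of the luminescence signal across two replicates at or above 26 percent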
HIF-2a inh conf: confirmation of HIF-2a inhibitors; shares compounds with HIF-2a block; 786-0 RCC cells, HIF-2a luciferase reporter luminescence, overnight; inhibition, % at 18.8 µM; 1,800 compounds, 56% hits;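 active = mean inhibition across four replicates of at least 40 percent at the single tested concentration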
HIF-1a cs: inhibits HIF-1a reporter, a counter-screen for HIF-2a inhibitors; shares compounds with HIF-2a block; AID 651589; inhibition, % at 18.8 µM; MiaPaCa-2 HIF-1a luciferase reporter, desferoxamine, overnight; 1,800 compounds, 72% hits;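 active = mean inhibition of the reporter signal across four replicates at the single tested dose of 50% or more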
Hits are given with their value.

Screening CCOC(=O)C(=Cc1ccc(OCc2ccc([N+](=O)[O-])cc2)c(OC)c1)C(=O)OCC returned Beta2AR agonist inactive, Peg3 promoter 58.1, HIF-2a block 92.5, CF NFkB inh 54.2, KKLEB tox inactive, MITF TRPM1 inh inactive, CF NFkB inh conf inactive, HIF-2a inh conf 98.2 and HIF-1a cs 107.5.
`COc1ccc(OC)c(-c2csc(NC(=O)Cc3ccc(F)cc3)n2)c1` gave Beta2AR agonist inactive, Peg3 promoter inactive, HIF-2a block inactive, CF NFkB inh inactive, KKLEB tox inactive and MITF TRPM1 inh inactive.
`CCOC(=O)C(CCCOc1ccc(C)cc1)C(=O)OCC` gave Beta2AR agonist inactive, Peg3 promoter inactive, HIF-2a block inactive, CF NFkB inh inactive, KKLEB tox inactive and MITF TRPM1 inh inactive.
For Cc1c(C(=O)NCC2COc3ccccc3O2)oc2ccc(S(=O)(=O)N3CC(C)CC(C)C3)cc12 (stereo not drawn) the results were Beta2AR agonist inactive, Peg3 promoter inactive, HIF-2a block inactive, CF NFkB inh inactive, KKLEB tox inactive and MITF TRPM1 inh inactive.
CC(C)(C)C(=O)N1CCN(c2ccnc3cc(Cl)ccc23)CC1 was read as Beta2AR agonist inactive, Peg3 promoter inactive, HIF-2a block inactive, CF NFkB inh inactive, KKLEB tox inactive and MITF TRPM1 inh inactive.
`O=C(NCc1cccnc1)/C(=C\c1ccc(-c2cccc(Cl)c2)o1)S(=O)(=O)c1ccccc1` gave Beta2AR agonist inactive, Peg3 promoter 104.2, HIF-2a block 97.8, CF NFkB inh 70.3, KKLEB tox inactive, MITF TRPM1 inh 90.4, CF NFkB inh conf 76.5, HIF-2a inh conf 99.0 and HIF-1a cs 104.7.
For O=C(CCl)N(Cc1cc(=O)[nH]c2ccccc12)c1ccccc1 the results were Beta2AR agonist inactive, Peg3 promoter 85, HIF-2a block 47, CF NFkB inh 69, KKLEB tox inactive, MITF TRPM1 inh 69, CF NFkB inh conf 74, Mdm2-MdmX confirm 101, HIF-2a inh conf 70 and HIF-1a cs 104.
For CC(=O)Nc1nonc1-c1nc2ccccc2n1CC1CC1 the results were Beta2AR agonist inactive, Peg3 promoter inactive, HIF-2a block inactive, CF NFkB inh 60, KKLEB tox inactive, MITF TRPM1 inh inactive and CF NFkB inh conf 45.
Cc1ccc(NC(=O)CN(C)C(=O)Cn2ncc(Cl)c(Cl)c2=O)cc1 was read as Beta2AR agonist inactive, Peg3 promoter 102.4, HIF-2a block 96.6, CF NFkB inh 68.3, KKLEB tox inactive, MITF TRPM1 inh 90.5, CF NFkB inh conf inactive, HIF-2a inh conf 100.0 and HIF-1a cs 105.8.
For CC1=C(C(=O)N2CCOCC2)CC(CC(=O)NCCCCc2ccccc2)C(=O)N1Cc1ccc(C(C)(C)C)cc1 (stereo not drawn) the results were Peg3 promoter inactive, HIF-2a block inactive, CF NFkB inh inactive and KKLEB tox inactive.
Screening Cc1noc2ncnc(Sc3ccccc3Cl)c12 returned Beta2AR agonist inactive, Peg3 promoter 115, HIF-2a block 67, CF NFkB inh 53, KKLEB tox inactive, MITF TRPM1 inh inactive, CF NFkB inh conf inactive, HIF-2a inh conf inactive and HIF-1a cs inactive.
`OCCNc1ncnc2c1ncn2[C@H]1CN(Cc2ccncc2)C[C@@H](CO)O1` gave Peg3 promoter inactive, HIF-2a block inactive, CF NFkB inh inactive and KKLEB tox inactive.
`COc1cc2nc3n(c(=O)c2cc1OC)-c1ncccc1C(=O)NC3Cc1ccccc1` (stereo not drawn) gave Peg3 promoter inactive, HIF-2a block inactive, CF NFkB inh inactive and KKLEB tox inactive.
`CCOC(=O)CS(=O)(=O)c1nc(-c2ccccc2)cc(C(F)(F)F)n1` gave Beta2AR agonist 109.0, Peg3 promoter 105.2, HIF-2a block 89.3, CF NFkB inh 78.7, KKLEB tox inactive, MITF TRPM1 inh 101.5, CF NFkB inh conf 59.5, HIF-2a inh conf 81.6 and HIF-1a cs 65.0.
For O=C(CCC1CCN(C(=O)C2CC=CCC2)CC1)Nc1ccccc1 (stereo not drawn) the results were Peg3 promoter inactive, HIF-2a block inactive, CF NFkB inh inactive and KKLEB tox inactive.
Screening COc1ccc(-c2noc(CCC(=O)Nc3cccnc3)n2)cc1 returned Beta2AR agonist inactive, Peg3 promoter inactive, HIF-2a block inactive, CF NFkB inh inactive, KKLEB tox inactive and MITF TRPM1 inh inactive.
CC1CCc2sc3ncnc(N4CCOCC4)c3c2C1 (stereo not drawn) was read as Beta2AR agonist inactive, Peg3 promoter inactive, HIF-2a block inactive, CF NFkB inh 50.8, KKLEB tox inactive, MITF TRPM1 inh inactive and CF NFkB inh conf 57.4.
`O=C(Cn1ncc(Cl)c(Cl)c1=O)NC1CCCCC1` gave Beta2AR agonist inactive, Peg3 promoter 100.5, HIF-2a block 86.5, CF NFkB inh 67.7, KKLEB tox inactive, MITF TRPM1 inh 95.9, CF NFkB inh conf inactive, Mdm2-MdmX confirm 103.0, HIF-2a inh conf inactive and HIF-1a cs 101.6.
For c1nc(NCc2ccc3c(c2)OCO3)c2cc(-c3ccoc3)ccc2n1 the results were Beta2AR agonist inactive, Peg3 promoter inactive, HIF-2a block inactive, CF NFkB inh 82, KKLEB tox inactive, MITF TRPM1 inh inactive, CF NFkB inh conf 92 and Mdm2-MdmX confirm 88.
`CCOC(=O)C1CCN(C(=O)c2ccc3c(=O)n4nc(Nc5ccccc5)sc4nc3c2)CC1` gave Peg3 promoter inactive, HIF-2a block inactive, CF NFkB inh inactive and KKLEB tox inactive.
`[O-][N+](=Cc1ccccc1)CC1(O)CCCCC1` gave Peg3 promoter inactive, HIF-2a block inactive, CF NFkB inh inactive and KKLEB tox inactive.
`CCCS(=O)(=O)NC(=O)C1(C)CCN(C(=O)c2ccco2)C1` (stereo not drawn) gave Peg3 promoter inactive, HIF-2a block inactive, CF NFkB inh inactive and KKLEB tox inactive.
COc1ccc(NC(=O)N(C)C[C@H]2OCc3cnnn3CCCC(=O)N([C@@H](C)CO)C[C@H]2C)c(OC)c1 was read as Peg3 promoter inactive, HIF-2a block inactive, CF NFkB inh inactive and KKLEB tox inactive.
